Bioassay records as filed in PubChem.
Shown are actives, neighbours in structure and some others; about 2.8% of the full set was active somewhere.
Platelet DG rel = inhibitors of platelet dense granule secretion, primary screen, cell-based, MLPCN, human platelets; human platelet-rich plasma, SFLLRN dense granule ATP release, luminescence; inhibition, %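 (compounds screened at 7.5 µM in platelet-rich plasma)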; 0.22% of 300,000 active;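 active = mean replicate score, as percent of positive control, at or above 50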
SENP7 inh = SENP7 protease inhibitors, primary screen, biochemical, luminescence, uHTS; Sentrin-specific protease 7 (Homo sapiens), Q9BQF6; recombinant SENP7, Z-RLRGG-aminoluciferin luminescence, 40 min; 1.5% of 330,000 active; AID 434973, 2010; inhibition, % at 5 µM;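 active = inhibition above about 50% at the single test dose, limit read from the data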;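 note: plate controls were DMSO with enzyme for no effect and no enzyme buffer wells for full effect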
SENP8 block-1 = human SENP8 protease inhibitors, primary screen, biochemical, fluorescence, Nedd8 protein substrate, uHTS. recombinant SENP8. Sentrin-specific protease 8 (Homo sapiens), Q96LD8. inhibition, % at 20 µM. AID 602440, 2012. 0.64% of 360,000 active; in the data active = inhibition mostly above about 40%, no sharp cut-off; inactive = mostly below about 27%
Target sequence (Q96LD8 whole entry, looked up): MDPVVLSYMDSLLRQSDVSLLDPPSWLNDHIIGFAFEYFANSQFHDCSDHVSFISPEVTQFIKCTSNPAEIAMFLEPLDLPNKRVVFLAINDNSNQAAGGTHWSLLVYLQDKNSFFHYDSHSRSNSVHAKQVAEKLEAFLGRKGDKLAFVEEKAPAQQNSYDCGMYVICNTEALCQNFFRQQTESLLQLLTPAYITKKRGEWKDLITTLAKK
SENP8 block-2 = SENP8 protease inhibitors, primary screen, biochemical, luminescence | AID 2540, 2010 | 1.2% of 330,000 active | purified SENP8, Z-RLRGG-aminoluciferin cleavage | inhibition, % at 10 µM | Sentrin-specific protease 8 (Homo sapiens), Q96LD8; in the data active = inhibition above about 50%
SENP6 block = SENP6 protease inhibitors, primary screen, biochemical, luminescence, uHTS; Sentrin-specific protease 6 (Homo sapiens), Q9GZR1; Recombinant SENP6 catalytic domain, aminoluciferin luminescence; inhibition, % at 10 µM; 1.8% of 330,000 active;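 active = inhibition above about 50% at the single tested dose, limit read from the data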;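 note: plate controls were DMSO wells with enzyme for no effect and DMSO wells lacking enzyme for full effect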
HSP90 inh = HSP90 inhibitors, primary screen, cell lysate, luminescence | Heat shock protein HSP 90 (rabbit reticulocyte lysate; luciferase refolding) | Rabbit reticulocyte lysate, luciferase refolding luminescence, 3 h | inhibition, % at 5.6 µM | 0.91% of 290,000 active | AID 1789, 2009;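 active = inhibition above the screen-wide mean plus 3 SD, computed separately per campaign, cut at about 16% in these data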;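 note: 0% = DMSO wells and 100% = 60 µM geldanamycin wells; inhibitors lower the luminescence because luciferase stays unfolded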
SENP8 confirm = SENP8 protease inhibitors, retest, confirmation, biochemical, luminescence, single concentration; shares compounds with SENP7 inh; Recombinant SENP8, Z-RLRGG-aminoluciferin luminescence, 60 min; inhibition, % at 12.5 µM; 40% of 6,200 active; AID 488912, 2010;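 active = mean inhibition across replicates above about 50%, limit read from the data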
SENP6 conf = SENP6 protease inhibitors, confirmation, biochemical, luminescence, single concentration; shares compounds with SENP7 inh; recombinant SENP6, Z-RLRGG-aminoluciferin luminescence; inhibition, % at 12.5 µM; 58% of 6,200 active; AID 488915, 2010
SENP7 conf = SENP7 protease inhibitors, retest, confirmation, biochemical, luminescence, single concentration; recombinant SENP7, Z-RLRGG-aminoluciferin luminescence, 40 min; shares compounds with SENP7 inh; 69% of 6,200 active; inhibition, % at 12.5 µM
Casp3 SENP sel = caspase-3 protease inhibitors, confirmation, selectivity assay for SENP inhibitor project, biochemical, single concentration | purified caspase-3, Z-DEVD-aminoluciferin luminescence, 60 min | AID 488918, 2010 | 60% of 6,200 active | shares compounds with SENP7 inh | inhibition, % at 12.5 µM;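 active = mean inhibition above about 50%, limit read from the data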;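 note: plate controls were enzyme with DMSO for no effect and wells without caspase-3 for full effect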
Target sequence (P42574 28-227 limits assumed): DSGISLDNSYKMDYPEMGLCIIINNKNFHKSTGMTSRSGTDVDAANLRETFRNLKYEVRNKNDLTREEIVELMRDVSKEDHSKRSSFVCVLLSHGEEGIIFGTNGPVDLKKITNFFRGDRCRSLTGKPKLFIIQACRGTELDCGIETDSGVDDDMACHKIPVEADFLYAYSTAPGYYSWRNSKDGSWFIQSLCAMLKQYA
Luc interf = luminescence interference (SENP counter-screen) | Pre-incubated SENP8/Z-RLRGG-aminoluciferin, luciferase luminescence interference | inhibition, % at 12.5 µM | shares compounds with SENP7 inh | 39% of 6,200 active | AID 488919;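 active = mean inhibition above about 50% when retested at one dose, limit read from the data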;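 note: plate controls were DMSO wells with completed reaction for no effect and substrate without enzyme for full effect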
The depositor's hits bear a star; ? = inconclusive; / = no result given.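 Rule for the calls, unless noted: active = mean inhibition above about 50% in the one-dose retest (limit read from the data); inactive = the rest.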

SMILES | Platelet DG rel | SENP7 inh | SENP8 block-1 | SENP8 block-2 | SENP6 block | HSP90 inh | SENP8 confirm | SENP6 conf | SENP7 conf | Casp3 SENP sel | Luc interf
O=C(Nc1nc2c(F)cccc2s1)c1ccco1 | 5 | 76* | -43 | 74* | 81* | 15 | 80* | 77* | 94* | 84* | 25
COc1ccccc1/C=N/Nc1nccnc1Cl | 68* | 91* | -151 | 85* | 90* | 16 | 86* | 85* | 98* | 95* | 89*
COc1ccc(S(=O)(=O)N2CCC(C(=O)N[C@H](C(=O)NCc3ccccc3)C(C)C)CC2)cc1 | / | / | 14 | / | / | / | / | / | / | / | /
O=C1/C(=C/c2cccnc2)CC/C1=C\c1cccnc1 | -10 | -13 | 28 | -5 | -2 | 0 | / | / | / | / | /
CC(=O)c1ccc(OC(=O)c2ccc(-n3nc(C)cc3C)cc2)cc1 | 2 | 32 | 22 | 13 | 30 | -5 | / | / | / | / | /
COc1ccc(/C=C2/SC(=O)NC2=O)cc1 | 6 | 62* | 6 | 71* | 86* | 3 | 81* | 76* | 89* | 74* | 84*
Brc1ccc(NCc2nnc3n2CCCCC3)cc1 | 1 | 99* | 8 | -2 | -10 | 1 | 9 | 10 | 7 | 2 | 5
CC(=O)Nc1ccc(C2C(=O)c3ccccc3C2=O)cc1 | 4 | 3 | -1 | -6 | -21 | -1 | / | / | / | / | /
O=c1[nH]c(SCc2ccc(Cl)cc2)nc2ccsc12 | -7 | 34 | / | 63* | 78* | 3 | 12 | 67* | 88* | 50 | 7
Cc1cc(=O)[nH]c(N=N/C(=N/Nc2ccc(O)cc2)c2ccccc2)n1 | ? | 17 | 11 | 38 | 61* | 1 | 17 | 15 | 14 | 46 | 8
COc1ccc(C(=O)CCC(=O)NC2=NCCS2)cc1 | -10 | -1 | -6 | -8 | -9 | 7 | / | / | / | / | /
O=C(Nc1ccc2c(c1)oc1ccccc12)c1ccc2c(c1)OCO2 | -1 | 61* | -17 | 10 | 26 | -1 | -6 | 7 | 7 | 4 | 3
O=C(O)/C=C/c1cccc(NC(=O)c2ccccc2)c1 | 64* | 69* | 19 | 48 | 72* | 6 | 69* | 66* | 90* | 91* | 71*
N#Cc1ccsc1NC(=O)COC(=O)c1ccc2ccccc2c1 | -3 | 86* | 17 | 84* | 91* | 2 | 6 | 67* | 100* | 80* | 20
COc1ccc(Nc2nc3cc(-c4ccccc4C)sc3c(=O)n2C)cc1OC | / | / | -46 | / | / | / | / | / | / | / | /
COc1ccc(/C=N/OCC(=O)Nc2nc3ccccc3s2)cc1 | 14 | 54* | 0 | 53* | 78* | -2 | -7 | -6 | -2 | 4 | 6
CC(C)Nc1nc(NC(C)C)nc(N(C#N)C(C)C(=O)N(C)C)n1 (stereo unspecified) | -12 | / | / | / | / | 5 | / | / | / | / | /
